The record followed here is PubChem BioAssay (NCI).

Compounds without any hit were thinned out: in the full panel of roughly 83,000, 20% have a hit.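 Growth was measured after 48 h exposure to one concentration of compound in 96-well plates. Values under 10 count as active.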 A number with no mark means an inactive call. Calls of active or inactive are those of the source.

Experiment in all cases: NCI-60 one-dose screen, 48 h (100 = growth as untreated, 0 = no growth, -100 = all killed)
Details in all cases: 10 µM unless noted

In assay [1] the test system is HCT-15 colon.
For assay [2], the system named is HT29 colon.
In assay [3] the test system is SNB-75 CNS.
In assay [4] the test system is SNB-19 CNS.
Assay [5] deals with U251 CNS.
For assay [6], the system named is PC-3 prostate.
In assay [7] the test system is SK-MEL-5 melanoma.
For assay [8], the system named is UACC-62 melanoma.
Assay [9] relates to LOX IMVI melanoma.
In assay [10] the test system is SK-MEL-28 melanoma.

Turning to `COc1ccccc1S(=O)(=O)Nc1ccc2c3c(cc(-c4cnn(C5CC5)c4)nc13)C(=O)N2C`, the growth in [1] was 62.7%; in assay [2], 44%; in assay [3] it was 19.2%; in [4] it was 77.6%; in assay [5] it was 81.6%; in assay [6] it was 61.3%. Besides, the growth in assay [7] is 57.5%; in assay [8], 35.4%; in [9] it was 47.5%; in assay [10], 77%.

`COc1ccc(OC)c(NCC(=O)n2nc(/C=C\c3ccc(O)c(OC)c3)cc2/C=C\c2ccc(O)c(OC)c2)c1`: the growth in [1] is 17.5%; in assay [2], -70.2% (active); in assay [3], 25.5%; in assay [4] it was 16.7%; in assay [5], 4.56% (active); in [6], 23.2%. The growth in [7] was 9.05% (active); in assay [8] it was 15.8%; in assay [9], 9.71% (active); in assay [10], 21.2%.

As to `Cc1cn(-c2cc(C(=O)Nc3cccc(-n4ccc5c(NC(=O)c6ccccc6)nccc54)c3)cc(C(F)(F)F)c2)cn1`, the growth is 4.61% (active) in assay [1]; -41.2% (active) in assay [2]; 27.2% in [3]; 28.9% in assay [4]; -3.87% (active) in assay [5]; 18.5% in assay [6]. Further, the growth in [7] was -54.5% (active); in assay [8] it was 27.1%; in [9], 5.46% (active); in assay [10], 33.3%.

For `CC(C)(C)OC(=O)N1CC(Cn2cc(C(F)(F)F)c3c(Cl)ncnc32)C1`, the growth in assay [1] was -41.4% (active); in assay [2], -62.2% (active); in assay [3] it was -52.5% (active); in assay [4] it was -89.8% (active); in assay [5], -98% (active); in assay [6] it was -75% (active). For the same molecule, the growth was -84.6% (active) in assay [7], -78.1% (active) in assay [8], -86.9% (active) in assay [9] and -79.6% (active) in [10].

Consider `COc1cc(/C=C2/Oc3cc4occc4c(OC)c3C2=O)ccc1OCC(=O)Nc1ccncc1`, for which the growth is 112% in [1]; 104% in assay [2]; 96.5% in [3]; 106% in assay [4]; 108% in assay [5]; 95.5% in assay [6]. For the same molecule, the growth in assay [7] was 100%; in [8], 93.5%; in [9], 99.5%; in assay [10], 117%.

In the case of `CCC(CC(C)C)Nc1ccc(NC(CC)CC(C)C)cc1` (stereo not given), the growth is 92% in assay [1]; 88.8% in assay [2]; 96.8% in assay [3]; 97.8% in assay [4]; 75.3% in assay [5]; -11.1% (active) in assay [6]. Moreover, the growth was 95.4% in [7], 89.3% in assay [8], 83.4% in assay [9] and 108% in [10].

Regarding `CC(=O)c1cc2c(N)c(C(=O)Nc3cccc(Cl)c3)sc2nc1C`, the growth was 72.4% in assay [1]; 82.3% in assay [2]; 82.6% in assay [3]; 91.3% in assay [4]; 91.4% in assay [5]; 74.4% in [6]. Also, the growth is 43.2% in assay [7], 56.2% in assay [8], 89.5% in assay [9] and 92.9% in assay [10].

For `CN1C(=O)C2(SCC(C(=O)NCC(=O)OC(C)(C)C)N2C(=O)C2CCCCC2)c2ccccc21` (stereo not given), the growth was 96.6% in assay [1]; 87.6% in assay [2]; 80.4% in [3]; 99.2% in [4]; 92% in [5]; 94.6% in [6]. Besides, the growth was 98.2% in assay [7], 91.8% in assay [8], 94.9% in assay [9] and 103% in assay [10].

As to `c1ccc([Se]CCCN2CCN(CCC[Se]c3ccccc3)CC2)cc1`, the growth in [1] is 90.9%; in assay [2], 96.3%; in assay [3], 100%; in [4] it was 119%; in [5], 101%; in assay [6], 102%. For the same molecule, the growth in assay [7] was 101%; in assay [8], 92.3%; in assay [9], 91.6%; in assay [10] it was 111%.

With `Nc1nc(-c2cc3c(cc2Cl)NC(=O)/C3=C/c2ccc(Cl)cc2)cs1`, the growth in assay [1] is 49.6%; in assay [2], 35.6%; in assay [3], 49.1%; in assay [4], 31.2%; in assay [5], 21.8%; in [6], 32.6%. In addition, the growth in [7] is 6.5% (active); in assay [8], 36%; in assay [9] it was 12.6%; in assay [10], 45.4%.

With `COc1cc(C(=O)N2CCN(C(=O)c3cc(OC)c(OCc4ccccc4)cc3N)CC2)c(N)cc1OCc1ccccc1`, the growth in assay [1] is 130%; in assay [2], 116%; in [3], 108%; in assay [4], 108%; in [5] it was 115%; in [6], 106%. Besides, the growth was 71.4% in assay [7], 114% in assay [8], 108% in assay [9] and 123% in assay [10].

As for `O=C(NOC1OC(CO)C(O)C(O)C1O)Nc1ccccc1` (stereo not given), the growth in assay [1] is 109%; in assay [2], 105%; in assay [3] it was 105%; in [4] it was 100%; in [5], 102%; in assay [6] it was 93.2%. In addition, the growth in [7] was 104%; in assay [8], 93.7%; in assay [9], 96.7%; in assay [10], 117%.

With `CN[C@@H](CCCNC(N)=NC/C=C(/C)CCC=C(C)C)C(=O)N(C)[C@@H](CCCNC(N)=NCC=C(C)C)C(=O)N[C@H](C)[C@H](OS(=O)(=O)O)c1ccc(OS(=O)(=O)O)c(COS(=O)(=O)O)c1`, the growth in [1] was 113%; in assay [2] it was 86.2%; in [3], 98.6%; in assay [4], 101%; in assay [5] it was 98.4%; in assay [6] it was 89.5%. Further, the growth was 99.6% in [7], 93.8% in assay [8], 99.7% in assay [9] and 107% in assay [10].

As to `CCOC(=O)C1CN(Cc2ccccc2)C(=O)C1=O` (stereo not given), the growth in assay [1] is 86.2%; in assay [2], 115%; in assay [3], 76.1%; in [4], 101%; in [5] it was 111%; in assay [6], 91.8%. The growth in [7] was 106%; in assay [8] it was 103%; in assay [9], 104%; in [10], 101%.
